# Publication PMC5540273 (PLoS ONE, 2017)
# System: CSF1R-autoinhibited
# Conditions: concentration: 1 μM, replicates: in singlicate; n = 1
# 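Also: KINOMEscan kinase panel screen.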
row,Structure (SMILES),%Inh [%]
1,O=C(Nc1ccccc1)Nc1ccc(Oc2ccc3nccn3n2)cc1,0
2,CN1c2ccc(-c3ccc(C(=O)NCCO)cc3)cc2-c2[nH]ncc2S1(=O)=O,25
3,CSc1ccc(NC2=C(c3ccccc3Cl)C(=O)NC2=O)cc1 [SB-342411],0
4,CS(=O)(=O)CCNCc1nc(-c2ccc3ncnc(Nc4ccc(OCc5cccc(F)c5)c(Cl)c4)c3c2)cs1.Cl [GW583340],0
5,Cl.c1ccc(Cn2ccc3cc(Nc4ncnc5ccccc45)ccc32)cc1 [GW275568],0
6,Nc1nccc2scc(-c3ccc4c(c3)CCN4C(=O)Cc3cc(F)ccc3F)c12 [GSK2587663],0
7,Fc1cccc(COc2ccc(Nc3ncnc4sc(-c5ccc[nH]5)cc34)cc2Cl)c1 [GW707818],28
8,Clc1ccc(-c2cc(-c3c[nH]nc3-c3ccccn3)ccn2)cc1 [GW681251],0
9,Cc1cc(N2CCC(NS(=O)(=O)c3ccc(F)cc3)CC2)nc(Nc2cccc(C#N)c2)n1.O=C(O)C(F)(F)F [GSK1653537],0
10,Cl.c1ccc(Cn2ncc3cc(Nc4ncnc5ccccc45)ccc32)cc1 [GW273749],0
11,O=c1cc(N2CCOCC2)nc2n(Cc3cccc(Cl)c3)ccn12 [GSK2296823],0
12,COc1ccc(NC(=O)c2ccc(-c3cc(-c4nnc(C)o4)ccc3C)cc2)cc1 [GW595885],7
13,Cc1ccc(NC(=O)c2cccc(C#N)c2)cc1-c1ccc(C(=O)Nc2ccncc2)cc1 [GSK1398463],0
14,FC(F)(F)c1ccc(-c2nn3ncccc3c2-c2ccnc(Nc3cccc(C(F)(F)F)c3)n2)cc1 [GW828205],0
15,CCn1c(-c2ccncc2)nc2cnccc21 [SB-735216],47
16,CC(C)(C)OC(=O)NC1CCCN(c2cc(-c3ccc4c(N)n[nH]c4c3)nc(N)n2)C1 (centres unmarked) [GSK2286096],0
17,CNc1nccc(-c2c(-c3ccc(F)cc3)ncn2C2CCN(C)CC2)n1 [SB-222903],0
18,CS(=O)(=O)CCNCc1ccc(-c2ccc3ncnc(Nc4ccc(OCc5ccccc5)c(Cl)c4)c3c2)o1.Cl [GW574783],7
19,COc1cc2c(Nc3cccc(NC(=O)c4ccccc4)c3)ncnc2cc1OCCCN1CCOCC1 [GSK223810],0
20,COc1ccc(NC(=O)Nc2ccc(C)c(-c3ccc(C(=O)Nc4ccncc4)cc3)c2)cc1 [GSK1398475],0
21,Oc1ccc2ncnc(Nc3ccc(OCc4ccccc4)cc3)c2c1 [GI262866],0
22,Fc1ccc(-c2ncn(CCCNCc3ccccc3)c2-c2ccncc2)cc1,19
23,FC(F)(F)c1ccc(-c2cc(-c3c[nH]nc3-c3ccccn3)ccn2)cc1 [GW599550],33

# System: CSF1R
# Conditions: concentration: 1 μM, replicates: in singlicate; n = 1
row,Structure (SMILES),%Inh [%]
1,Clc1cc(Nc2ncnc3cc[nH]c23)ccc1OCc1ccccn1,7
2,O=C(Nc1ccccc1F)NC1CCN(c2ccnc(Nc3ccc(F)cc3)n2)C1 (centres unmarked) [GSK1379722],4
3,Cc1ccc(O)cc1Nc1cc(C(F)(F)F)nc2ccc(-c3ccncc3)cc12 [GW630823],3
4,C[C@@H]1CCN(C(=O)CO)C[C@@H]1N(C)c1ncnc2[nH]ccc12,8
5,Cn1cc(-c2ccc3c(c2)CCN3C(=O)Cc2cccc(C(F)(F)F)c2)c2c(N)ncnc21 [GSK2606414],6
6,Cl.Cn1ccc(-c2cccc(Nc3ccnc4cc(-c5nccs5)ccc34)c2)n1 [GW525701],0
7,CCc1nc(-c2cccc(N(C)S(=O)(=O)c3ccccc3)c2)c(-c2ccnc(Nc3ccc(N4CCN(C(C)=O)CC4)nc3)n2)s1 [GSK1645895],17
8,CN1CCC(n2cnc(-c3ccc(F)cc3)c2-c2ccnc(NC3CCNCC3)n2)CC1 [SB-229482],16
9,Nc1nc(-c2cccnc2)c(-c2ccnc3ccccc23)s1 [GW684083],1
10,O=C(CCO)NCCn1ccc2ncnc(Nc3ccc(Oc4cccc(C(F)(F)F)c4)c(Cl)c3)c21,0
11,O=C(NCCCN1CCCC1=O)c1cnc(NCc2cc(Cl)ccc2Cl)nc1NC1CCNCC1,100
12,Fc1ccc(Nc2nccc(-c3c(-c4ccc(Cl)cc4)nn4ncccc34)n2)cc1F [GW829058],14
13,c1ccc(-c2ccc3c(-c4ccnc(Nc5ccc6c(c5)OCCO6)n4)cnn3n2)cc1 [GW818941],1
14,O=C(Nc1ccccc1)Nc1ccc(Oc2ccc3nccn3n2)cc1,39
15,CN1c2ccc(-c3ccc(C(=O)NCCO)cc3)cc2-c2[nH]ncc2S1(=O)=O,0
16,CSc1ccc(NC2=C(c3ccccc3Cl)C(=O)NC2=O)cc1 [SB-342411],7
17,CS(=O)(=O)CCNCc1nc(-c2ccc3ncnc(Nc4ccc(OCc5cccc(F)c5)c(Cl)c4)c3c2)cs1.Cl [GW583340],8
18,Cl.c1ccc(Cn2ccc3cc(Nc4ncnc5ccccc45)ccc32)cc1 [GW275568],55

row,Structure (SMILES),%Inh [%]
1,Nc1nccc2scc(-c3ccc4c(c3)CCN4C(=O)Cc3cc(F)ccc3F)c12 [GSK2587663],67
2,Fc1cccc(COc2ccc(Nc3ncnc4sc(-c5ccc[nH]5)cc34)cc2Cl)c1 [GW707818],17
3,Clc1ccc(-c2cc(-c3c[nH]nc3-c3ccccn3)ccn2)cc1 [GW681251],8
4,Cc1cc(N2CCC(NS(=O)(=O)c3ccc(F)cc3)CC2)nc(Nc2cccc(C#N)c2)n1.O=C(O)C(F)(F)F [GSK1653537],0
5,Cl.c1ccc(Cn2ncc3cc(Nc4ncnc5ccccc45)ccc32)cc1 [GW273749],22
6,O=c1cc(N2CCOCC2)nc2n(Cc3cccc(Cl)c3)ccn12 [GSK2296823],1
7,COc1ccc(NC(=O)c2ccc(-c3cc(-c4nnc(C)o4)ccc3C)cc2)cc1 [GW595885],14
8,Cc1ccc(NC(=O)c2cccc(C#N)c2)cc1-c1ccc(C(=O)Nc2ccncc2)cc1 [GSK1398463],98.3
9,FC(F)(F)c1ccc(-c2nn3ncccc3c2-c2ccnc(Nc3cccc(C(F)(F)F)c3)n2)cc1 [GW828205],0
10,CCn1c(-c2ccncc2)nc2cnccc21 [SB-735216],2
11,CC(C)(C)OC(=O)NC1CCCN(c2cc(-c3ccc4c(N)n[nH]c4c3)nc(N)n2)C1 (centres unmarked) [GSK2286096],10
12,CNc1nccc(-c2c(-c3ccc(F)cc3)ncn2C2CCN(C)CC2)n1 [SB-222903],0
13,CS(=O)(=O)CCNCc1ccc(-c2ccc3ncnc(Nc4ccc(OCc5ccccc5)c(Cl)c4)c3c2)o1.Cl [GW574783],0
14,COc1cc2c(Nc3cccc(NC(=O)c4ccccc4)c3)ncnc2cc1OCCCN1CCOCC1 [GSK223810],83
15,COc1ccc(NC(=O)Nc2ccc(C)c(-c3ccc(C(=O)Nc4ccncc4)cc3)c2)cc1 [GSK1398475],93.7
16,Oc1ccc2ncnc(Nc3ccc(OCc4ccccc4)cc3)c2c1 [GI262866],2
17,Fc1ccc(-c2ncn(CCCNCc3ccccc3)c2-c2ccncc2)cc1,4
18,FC(F)(F)c1ccc(-c2cc(-c3c[nH]nc3-c3ccccn3)ccn2)cc1 [GW599550],0
